# The supplement of paper PMC9694430
# Several values for one entry are separate records, joined by “and”; a condition that tells them apart may be missing. Identical values can stand only once.
# Legend:
# Assay in all cases: thermal shift delta Tm vs DMSO control; higher = stronger stabilization (binding)
# Details in all cases: 12.5 µM; protein concentration 2 µM
# LOC_OS01G01410-cb001 = test system: LOC_OS01G01410-cb001
# Method in brief: (§1)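 Purified, E. coli-expressed rice kinase domain constructs were tested by differential scanning fluorimetry in 96-well plates: 19.5 μl of 2 μM kinase in 100 mM potassium phosphate pH 7.5, 150 mM NaCl, 10% glycerol, 5 × SYPRO Orange, plus compound in DMSO. Fluorescence was read from 25°C to 95°C at 0.05°C/s. Melting temperatures came from Boltzmann fits, and the shift is the triplicate mean relative to protein with DMSO alone.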
# LOC_OS01G02750-cb003 = test system: LOC_OS01G02750-cb003
# Method in brief: as §1
# LOC_OS01G10900-cb004 = test system: LOC_OS01G10900-cb004
# Method in brief: as §1
# LOC_OS01G13800-cb001 = test system: LOC_OS01G13800-cb001
# Method in brief: as §1
# LOC_OS01G14860-cb001 = test system: LOC_OS01G14860-cb001
# Method in brief: as §1
# LOC_OS01G21960-cb002 = test system: LOC_OS01G21960-cb002
# Method in brief: as §1
# LOC_OS01G39600-cb002 = test system: LOC_OS01G39600-cb002
# Method in brief: as §1
# LOC_OS01G48390-cb002 = test system: LOC_OS01G48390-cb002
# Method in brief: as §1
# LOC_OS01G51400-cb002 = test system: LOC_OS01G51400-cb002
# Method in brief: as §1
# LOC_OS01G52050-cb004 = test system: T1, LOC_OS01G52050-cb004
# T1 sequence (whole entry): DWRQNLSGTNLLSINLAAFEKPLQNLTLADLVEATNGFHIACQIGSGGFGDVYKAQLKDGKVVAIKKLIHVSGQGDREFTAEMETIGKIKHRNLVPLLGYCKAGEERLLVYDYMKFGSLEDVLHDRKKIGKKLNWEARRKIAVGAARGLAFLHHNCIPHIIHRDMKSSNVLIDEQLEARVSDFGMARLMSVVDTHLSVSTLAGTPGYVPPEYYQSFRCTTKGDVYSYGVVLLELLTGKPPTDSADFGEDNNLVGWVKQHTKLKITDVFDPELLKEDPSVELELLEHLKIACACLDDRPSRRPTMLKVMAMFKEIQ
# Method in brief: as §1
# LOC_OS01G57100-cb003 = test system: LOC_OS01G57100-cb003
# Method in brief: as §1
# LOC_OS01G60330-cb001 = test system: LOC_OS01G60330-cb001
# Method in brief: as §1
# LOC_OS01G60700-cb002 = test system: LOC_OS01G60700-cb002
# Method in brief: as §1
# LOC_OS01G63280-cb003 = test system: LOC_OS01G63280-cb003
# Method in brief: as §1
# LOC_OS01G67340-cb003 = test system: LOC_OS01G67340-cb003
# Method in brief: as §1
# LOC_OS01G70970-cb002 = test system: LOC_OS01G70970-cb002
# Method in brief: as §1
# LOC_OS02G07810-cb001 = test system: LOC_OS02G07810-cb001
# Method in brief: as §1
# LOC_OS02G08530-cb003 = test system: LOC_OS02G08530-cb003
# Method in brief: as §1
# LOC_OS02G14120-cb001 = test system: LOC_OS02G14120-cb001
# Method in brief: as §1
# LOC_OS02G17970-cb001 = test system: LOC_OS02G17970-cb001
# Method in brief: as §1
Compound,thermal shift delta Tm (LOC_OS01G01410-cb001),thermal shift delta Tm (LOC_OS01G02750-cb003),thermal shift delta Tm (LOC_OS01G10900-cb004),thermal shift delta Tm (LOC_OS01G13800-cb001),thermal shift delta Tm (LOC_OS01G14860-cb001),thermal shift delta Tm (LOC_OS01G21960-cb002),thermal shift delta Tm (LOC_OS01G39600-cb002),thermal shift delta Tm (LOC_OS01G48390-cb002),thermal shift delta Tm (LOC_OS01G51400-cb002),thermal shift delta Tm (LOC_OS01G52050-cb004),thermal shift delta Tm (LOC_OS01G57100-cb003),thermal shift delta Tm (LOC_OS01G60330-cb001),thermal shift delta Tm (LOC_OS01G60700-cb002),thermal shift delta Tm (LOC_OS01G63280-cb003),thermal shift delta Tm (LOC_OS01G67340-cb003),thermal shift delta Tm (LOC_OS01G70970-cb002),thermal shift delta Tm (LOC_OS02G07810-cb001),thermal shift delta Tm (LOC_OS02G08530-cb003),thermal shift delta Tm (LOC_OS02G14120-cb001),thermal shift delta Tm (LOC_OS02G17970-cb001)
O=C1NCCc2[nH]c(-c3ccncc3)cc21,0.69 °C,-0.36 °C,0.12 °C,0.78 °C,5.61 °C,2.12 °C,-0.24 °C,0.48 °C,0.19 °C,1.31 °C,1.88 °C,1.38 °C,0.92 °C,0.5 °C,1.42 °C,0.32 °C,0.78 °C,2.64 °C,1.75 °C,0.79 °C
COc1cc2c(Oc3ccc4[nH]c(C)cc4c3F)ncnc2cc1OCCCN1CCCC1 [Cediranib (AZD2171)],0.9 °C,0.39 °C,0.21 °C,0.33 °C,0.26 °C,0.39 °C,0.22 °C,0.63 °C,0.05 °C,0.09 °C,0.31 °C,1.14 °C,0.79 °C,0.02 °C,0.06 °C,0.42 °C,0.2 °C,0.41 °C,0.33 °C,0.26 °C
CC#CC(=O)N1CCC[C@H]1c1nc(-c2ccc(C(=O)Nc3ccccn3)cc2)c2c(N)nccn12 [Acalabrutinib (ACP-196)],0.74 °C,0.55 °C,0.53 °C,0.19 °C,0.36 °C,0.47 °C,0.15 °C,0.22 °C,-0.06 °C,-0.21 °C,0.82 °C,0.94 °C,1.14 °C,0.05 °C,0.39 °C,0.4 °C,0.04 °C,0.89 °C,0.57 °C,0.74 °C
Cc1c[nH]c(/C=C2\C(=O)Nc3ccccc32)c1CCC(=O)O,1.48 °C,0.9 °C,0.02 °C,0 °C,1.61 °C,0.56 °C,4.55 °C,1.99 °C,0.25 °C,1.77 °C,0.49 °C,11.5 °C,0.67 °C,0.07 °C,3.1 °C,5.88 °C,-0.06 °C,3.9 °C,1.56 °C,0.22 °C
CCC(=O)Nc1cccc(Oc2nc(Nc3ccc(N4CCN(C)CC4)cc3OC)ncc2Cl)c1,0.36 °C,1.2 °C,0.23 °C,-0.06 °C,-0.01 °C,0.7 °C,-0.79 °C,0.98 °C,0.38 °C,0.14 °C,0.87 °C,1.08 °C,1.14 °C,0.16 °C,0.44 °C,0.22 °C,0.45 °C,1.46 °C,0.22 °C,0.04 °C
CO[C@H]1C[C@@H]2CC[C@@H](C)[C@@](O)(O2)C(=O)C(=O)N2CCCC[C@H]2C(=O)O[C@H]([C@H](C)C[C@@H]2CC[C@@H](OCCO)[C@H](OC)C2)CC(=O)[C@H](C)/C=C(\C)[C@@H](O)[C@@H](OC)C(=O)[C@H](C)C[C@H](C)/C=C/C=C/C=C/1C [Everolimus (RAD001)],1.13 °C,-1.72 °C,0.03 °C,0.16 °C,-0.41 °C,0.16 °C,0.54 °C,0.33 °C,-0.03 °C,0.35 °C,0.99 °C,1.72 °C,0.6 °C,0.26 °C,-0.17 °C,-0.1 °C,0.75 °C,0.55 °C,1.17 °C,0.76 °C
C[C@H](NC(=O)/C(C#N)=C/c1cccc(Br)n1)c1ccccc1,-1.2 °C,-2.27 °C,-0.05 °C,-0.79 °C,-1.13 °C,-0.08 °C,-1.71 °C,0.12 °C,-1 °C,-1.36 °C,2.09 °C,0.03 °C,-0.53 °C,-4.67 °C,-1.18 °C,-1.46 °C,0.51 °C,0.47 °C,-1.36 °C,-2.09 °C
CC1(C)OCCn2c1nc1c(N3CCOCC3)nc(-c3cnc(N)nc3)nc12,2.4 °C,0.54 °C,1.05 °C,0.07 °C,0.3 °C,1.06 °C,0.85 °C,0.14 °C,0.12 °C,0.62 °C,-0.05 °C,5.04 °C,0.81 °C,-0.02 °C,0.53 °C,1.29 °C,0.49 °C,1.45 °C,0.72 °C,0.78 °C
Cc1cnc(-c2cnc(NCCNc3ccc(C#N)cn3)nc2-c2ccc(Cl)cc2Cl)[nH]1,0.25 °C and -0.35 °C,1.32 °C and 0.93 °C,0.52 °C and -0.13 °C,0.39 °C and 0.37 °C,7.39 °C and 7.4 °C,1.7 °C and 1.69 °C,0.07 °C and 1.56 °C,0.47 °C and 0.64 °C,0.25 °C and 0.6 °C,0.73 °C and 0.53 °C,0.99 °C and 1.83 °C,0.47 °C and 0.68 °C,0.39 °C and 1.43 °C,1.2 °C and 1.03 °C,0.03 °C and 0.47 °C,1.08 °C and 1.19 °C,1.11 °C and 0.87 °C,0.72 °C and 0.68 °C,0.07 °C and 0.44 °C,0.65 °C and 2.15 °C
Cc1cnc(Nc2ccc(N3CCN(C)CC3)cc2)nc1Nc1cccc(S(=O)(=O)NC(C)(C)C)c1,1.26 °C,0.29 °C,0.71 °C,0.25 °C,1.34 °C,2.76 °C,6.04 °C,1.61 °C,0.64 °C,3.19 °C,2.09 °C,2.84 °C,1.28 °C,0.46 °C,1.05 °C,3.63 °C,0.9 °C,3.06 °C,8.37 °C,1.17 °C
CC(C)(C)S(=O)(=O)c1ccc2nccc(Nc3n[nH]c4ccc(F)cc34)c2c1,0.34 °C,1.74 °C,0.48 °C,-0.44 °C,0.3 °C,0.28 °C,1.01 °C,1.31 °C,0.33 °C,0.16 °C,0.91 °C,0.99 °C,0.81 °C,-0.25 °C,0.66 °C,0.6 °C,0.19 °C,0.61 °C,0.25 °C,0.37 °C
Cn1cc(-c2ccc3nnc(C(F)(F)c4ccc5ncccc5c4)n3n2)cn1,1.27 °C,-0.24 °C,5.11 °C,0.46 °C,0.28 °C,1.41 °C,1.09 °C,0.82 °C,0.35 °C,1.02 °C,1.42 °C,1.1 °C,1.32 °C,0.31 °C,-0.37 °C,0.13 °C,0.91 °C,1.21 °C,2.28 °C,0.51 °C
